{"source": "PubChem BioAssay (NCATS)", "note": "Results filed as inconclusive are left out. Activity calls are given as the source filed them. The call rests on the fitted dose curve; in most records, active means well fitted cell-killing curve with a large enough effect; inconclusive means small, poorly fitted or top-dose-only effect, or effect the other way; inactive means no such curve, though single readings can be large or run the other way. Potency means the concentration at half of the fitted maximal effect.", "data": [{"test": "Quantitative High-Throughput drug screen in 47 multiple myeloma cell lines against the NCATS MIPE library collection: KMS20_JCRB cell viability assay (AID 1918973); further: nearly all actives have a fitted effect of over 45% in size", "conditions": "CellTiter-Glo ATP, 48 h; series mostly up to 45.8 µM; viability (% of DMSO): at the top concentration", "excerpt": "PI: Beverly A. Mock Ph.D.\nLaboratory of Cancer Biology and Genetics,\nCenter for Cancer Research, National Cancer Institute,\nNational Institute of Health, Bethesda, Maryland\nDrug resistance and disease progression are common in multiple myeloma (MM) patients, underscoring the need for new therapeutic combinations. […] We hypothesized that effective combinations would reduce MYC expression and enhance p16 activity. […] These preclinical data identify potentially useful drug combinations for evaluation in drug-resistant MM and reveal potential mechanisms of combined drug sensitivity.\nDescribed herein is the primary MIPE qHTS used to cherrypick compounds. Validated compounds were then further tested for potential synergistic activiy.\n[1] Peat TJ, Gaikwad SM, Dubois W, Gyabaah-Kessie N, Zhang S, Gorjifard S, Phyo Z, Andres M, Hughitt VK, Simpson RM, Miller MA, Girvin AT, Taylor A, Williams D, D'Antonio N, Zhang Y, Rajagopalan A, Flietner E, Wilson K, Zhang X, Shinn P, Klumpp-Thomas C, McKnight C, Itkin Z, Chen L, Kazandijian D, Zhang J, Michalowski AM, Simmons JK, Keats J, Thomas CJ, Mock BA. Drug combinations identified by high-throughput screening promote cell cycle transition and upregulate Smad pathways in myeloma. Cancer Lett. 2023 Aug 1;568:216284. doi: 10.1016/j.canlet.2023.216284. Epub 2023 Jun 24. PMID: 37356470; PMCID: PMC10408729.\nSEQUENCE No. (e.g., 1, 2, 3, etc.); […] (e.g., Cells, Incubation, Reagent, etc.); VALUE and DESCRIPTION.\n1; Cells; 5 uL; white, solid bottom 1536-well Greiner assay plate.\n2; Compounds; 23 nL; Kalypsis pin tool (Wako USA) equipped with a 1536-well pin head to transfer to the assay plates.\n3; Incubation; 48 hours; 37C incubation.\n4; Reagent;5uL; CellTiter Glo (Promega).\n5; Detector; 425V; Luminescence; Viewlux PerkinElmer.\nNOTES (numbers refer to Sequence numbers above)\n1. The cell-based screening methods employed in this study were like those previously published. Briefly, the corresponding myeloma cell lines were screened in 1,536-well plates with 500 cells, 5-uL per well for inhibition of cell viability (assessed by measuring ATP levels with CellTiterGlo).\n2. NCATS MIPE 4.0 library of approved and investigational drugs were added using the Kalypsis pin tool. Wells treated with DMSO only for 100% viability and media only wells for 0% viability were used as controls.\n3. The assay plates were covered and incubated for 48 hours in a 37C, 5% CO2 incubator with controlled humidity.\n4. After 48 hours, CellTilter-GloTM luminescent substrate mix (Promega) reagent was added to the assay plate and plates we incubated for 5 min at room temperature.\n5. Signal was measured as median relative luminescence units on a ViewLux (PerkinElmer) multiplate reader.\n[1] Heske CM, Davis MI, Baumgart JT, Wilson K, Gormally MV, Chen L, Zhang X, Ceribelli M, Duveau DY, Guha R, Ferrer M, Arnaldez FI, Ji J, Tran HL, Zhang Y, Mendoza A, Helman LJ, Thomas CJ. Matrix Screen Identifies Synergistic Combination of PARP Inhibitors and Nicotinamide Phosphoribosyltransferase (NAMPT) Inhibitors in Ewing Sarcoma. Clin Cancer Res. 2017 Dec 1;23(23):7301-7311. doi: 10.1158/1078-0432.CCR-17-1121. Epub 2017 Sep 12. PMID: 28899971; PMCID: PMC6636827.", "values": [{"smiles": "CC(=O)NCCC(=O)N[C@@H](CCC(N)=O)C(=O)N[C@@H](CO)C(=O)N[C@@H](CCC(N)=O)C(=O)N[C@@H](CCC(N)=O)C(=O)N[C@H](C(=O)N[C@@H](Cc1ccccc1)C(=O)N[C@]1(C)CCCCCCC=CCCC[C@@](C)(C(=O)N[C@@H](CCC(N)=O)C(=O)N[C@@H](CC(N)=O)C(N)=O)NC(=O)[C@H](CC(C)C)NC(=O)[C@H](CC(C)C)NC(=O)[C@@H](CCCNC(=N)N)NC(=O)[C@H](Cc2c[nH]c3ccccc23)NC(=O)[C@H](CC(C)C)NC(=O)[C@H](CC(N)=O)NC1=O)[C@H](C)O", "Potency": "18.7 µM (active)"}, {"smiles": "Cc1nc(NC(=O)N2CCC[C@@H]2C(N)=O)sc1-c1csc(C(C)(C)C)n1", "Potency": "2.64 µM (active)"}, {"smiles": "CN(C)CCOc1ccc(-c2nc(-c3ccc4c(c3)CCC4=NO)c(-c3ccncc3)[nH]2)cc1", "Potency": "6.62 µM (active)"}, {"smiles": "C[C@H](CCC(=O)O)[C@H]1CC[C@H]2[C@H]3[C@@H](CC[C@]12C)[C@@]1(C)CC[C@@H](O)C[C@H]1C[C@@H]3O", "viability (% of DMSO)": "132% (inactive)"}, {"smiles": "C[C@@H]1[C@H](C)CC[C@]2(C(=O)O)CC[C@]3(C)C(=CC[C@@H]4[C@@]5(C)CC[C@H](O)C(C)(C)[C@H]5CC[C@]43C)[C@@H]12", "viability (% of DMSO)": "107% [at 92.2 µM] (inactive)"}, {"smiles": "CN1CCC(COc2cnc(-c3cccc(Cn4nc(-c5cccc(C#N)c5)ccc4=O)c3)nc2)CC1", "Potency": "0.526 µM (active)"}, {"smiles": "CCOC(=O)[C@H]1O[C@H]1C(=O)N[C@@H](CC(C)C)C(=O)NCCC(C)C", "viability (% of DMSO)": "114% (inactive)"}, {"smiles": "CC(C)N(CCCNC(=O)Nc1ccc(C(C)(C)C)cc1)C[C@H]1O[C@@H](n2cc(Br)c3c(N)ncnc32)[C@H](O)[C@H]1O", "Potency": "5.26 µM (active)"}, {"smiles": "COc1cccc(OC)c1-c1cc(C(=O)NC2(C(=O)O)C3CC4CC(C3)CC2C4)nn1-c1ccnc2cc(Cl)ccc12", "note": "(stereo not given)", "viability (% of DMSO)": "154% (inactive)"}, {"smiles": "CCCCC(F)(F)[C@@]1(O)CC[C@H]2[C@H](CC(=O)[C@@H]2CCCCCCC(=O)O)O1", "Potency": "0.418 µM (active)"}, {"smiles": "Cc1ccc2c(c1)C(=O)[C@]1(O)CCN(c3ccccc3)C1=N2", "Potency": "2.96 µM (active)"}, {"smiles": "NC(=O)c1noc([C@H](CCCC2CCCCC2)CC(=O)NO)n1", "Potency": "18.7 µM (active)"}, {"smiles": "C[C@@]1(c2cc(-c3cncnc3)c(F)cc2F)CCSC(N)=N1", "Potency": "9.35 µM (active)"}, {"smiles": "CN(C)CCN(C)C(=O)c1ccc(NC(=O)Nc2ccc(-c3nc(N4CCOCC4)c4ccn(CC(F)(F)F)c4n3)cc2)cc1", "Potency": "0.0418 µM (active)"}, {"smiles": "COc1ccnc(CS(=O)c2nc3ccc(OC(F)F)cc3[nH]2)c1OC", "note": "(stereo not given)", "viability (% of DMSO)": "93.7% (inactive)"}, {"smiles": "CCN(CC)CCCCNc1nc2cc(Cl)c(Cl)cc2nc1-c1ccc(-c2cccs2)s1", "Potency": "4.69 µM (active)"}, {"smiles": "COc1ccc(-c2cc3nccn3c(Nc3ncccc3C(N)=O)n2)cc1OC", "Potency": "0.418 µM (active)"}, {"smiles": "c1cc(OCCN2CCCCC2)cc(-c2n[nH]c3ccc(-c4ncn[nH]4)cc23)c1", "Potency": "18.7 µM (active)"}, {"smiles": "CC[C@H]1OC(=O)[C@H](C)[C@@H](O[C@H]2C[C@@](C)(OC)[C@@H](O)[C@H](C)O2)[C@H](C)[C@@H](O[C@@H]2O[C@H](C)C[C@H](N(C)C)[C@H]2O)[C@](C)(O)C[C@H](C)C(=NOCOCCOC)[C@H](C)[C@@H](O)[C@]1(C)O", "viability (% of DMSO)": "89.5% (inactive)"}, {"smiles": "COc1ccc2c(c1)CC[C@H]1[C@@H]2CC[C@]2(C)[C@@H](NCCCCCCN3C(=O)C=CC3=O)CC[C@H]12", "viability (% of DMSO)": "110% (inactive)"}, {"smiles": "Cn1c(=O)c(Oc2ccc(F)cc2F)cc2cnc(NC3CCOCC3)nc21", "viability (% of DMSO)": "75.8% (inactive)"}, {"smiles": "CCOC(=O)N1c2ccc(C(F)(F)F)cc2[C@@H](N(Cc2cc(C(F)(F)F)cc(C(F)(F)F)c2)C(=O)OC)C[C@H]1CC", "viability (% of DMSO)": "89.7% (inactive)"}, {"smiles": "CN1N=C(N)c2cn([C@@H]3O[C@H](COP(=O)(O)O)[C@@H](O)[C@@H]3O)c3ncnc1c23", "Potency": "1.32 µM (active)"}, {"smiles": "CC(C)n1c(C=C[C@H](O)C[C@H](O)CC(=O)O)c(-c2ccc(F)cc2)c2ccccc21", "Potency": "20.9 µM (active)"}, {"smiles": "CC(C)CN(C[C@H](O)[C@H](Cc1ccccc1)NC(=O)O[C@H]1CCOC1)S(=O)(=O)c1ccc(N)cc1", "Potency": "16.6 µM (active)"}, {"smiles": "Cc1nn(Cc2ccccc2Cl)c(C)c1CN(C)CC(O)COc1ccc(Cl)cc1", "note": "(stereo not given)", "Potency": "11.8 µM (active)"}, {"smiles": "N#CC(c1ccc(Cl)cc1)c1c(Cl)cc(-n2ncc(=O)[nH]c2=O)cc1Cl", "note": "(stereo not given)", "Potency": "3.72 µM (active)"}, {"smiles": "Nc1nc(Cl)nc2c1ncn2[C@@H]1O[C@H](CO)[C@@H](O)[C@H]1F", "Potency": "0.0264 µM (active)"}, {"smiles": "CS(=O)(=O)c1ccc(C2=C(c3ccccc3)C(=O)OC2)cc1", "viability (% of DMSO)": "142% (inactive)"}, {"smiles": "CC(C)[C@H](O)C(=O)N[C@@H](C)C(=O)N[C@@H]1C(=O)N(C)CCc2ccccc21", "viability (% of DMSO)": "94.5% (inactive)"}, {"smiles": "OC[C@H]1O[C@@H](Oc2ccc(O)cc2)[C@H](O)[C@@H](O)[C@H]1O", "viability (% of DMSO)": "79% (inactive)"}, {"smiles": "Cc1cccc(-c2[nH]c(C(C)(C)C)nc2-c2ccc3c(c2)OCO3)n1", "Potency": "2.35 µM (active)"}, {"smiles": "C=CC[N+]1([C@H]2C[C@H]3[C@@H]4CC[C@H]5C[C@H](O)[C@@H](N6CCOCC6)C[C@]5(C)[C@@H]4CC[C@]3(C)[C@H]2OC(C)=O)CCCC1", "viability (% of DMSO)": "140% (inactive)"}, {"smiles": "CCN1CCN(c2ccc(Nc3cc(N(C)C(=O)Nc4c(Cl)c(OC)cc(OC)c4Cl)ncn3)cc2)CC1", "Potency": "2.09 µM (active)"}, {"smiles": "COc1ccc2nc3cc(Cl)ccc3c(Nc3cc(CN4CCCC4)c(O)c(CN4CCCC4)c3)c2n1", "Potency": "20.9 µM (active)"}, {"smiles": "CC1(C)OC2CC3C4CC(F)C5=CC(=O)C=CC5(C)C4C(O)CC3(C)[C@]2(C(=O)CO)O1", "note": "(stereo not given in full)", "viability (% of DMSO)": "112% (inactive)"}, {"smiles": "CCc1cccc(CC)c1NC(=O)N1Cc2[nH]nc(NC(=O)c3ccc(N4CCN(C)CC4)cc3)c2C1", "Potency": "14.8 µM (active)"}, {"smiles": "Cc1ccc(NC(=O)Nc2cc(C(F)(F)F)ccc2F)cc1Nc1ccc2c(c1)NC(=O)C2=Cc1ccc[nH]1", "Potency": "5.9 µM (active)"}, {"smiles": "Cc1cnc(Nc2cccc(CN3CCOCC3)c2)nc1Nc1cccc(S(=O)(=O)NC(C)(C)C)c1", "Potency": "2.96 µM (active)"}, {"smiles": "CSc1cccc(Nc2ncc3cc(-c4c(Cl)cccc4Cl)c(=O)n(C)c3n2)c1", "Potency": "0.0105 µM (active)"}]}]}
